eIF4H inh: human eIF4H binding inhibitors, primary screen, translation initiation inhibitor project, biochemical, uHTS, fluorescence polarization; inhibition, % at 35 µM; Eukaryotic translation initiation factor 4H (Homo sapiens), Q15056; 290,000 tested, 0.94% active; AID 2012, 2009; eIF4H fluorescence polarization binding assay;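 further: calls also rest on retests at 20 µM and on dose response follow-up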
PfM18AAP inh: PfM18AAP inhibitors, malaria aminopeptidase, primary screen, biochemical, QFRET, recombinant enzyme; M18 aspartyl aminopeptidase (Plasmodium falciparum 3D7); H-Glu-NHMec fluorogenic cleavage; inhibition, % at 7.35 µM; 290,000 tested, 1.2% active; AID 1822, 2009;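 active means inhibition above the campaign mean inhibition over all tested compounds plus 3 SD, cut at about 28% in these data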;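 further: 0% = plate median of test compound wells and 100% = 2 mM ZnCl2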
eIF4E-4G inh: eIF4E–eIF4G protein interaction inhibitors, primary screen, biochemical, uHTS, TR-FRET, eIF4GI fragment | AID 782, 2007 | Eukaryotic translation initiation factor 4E (Mus musculus) + Eukaryotic translation … | inhibition, % at 21.7 µM | 220,000 tested, 0.37% active | TR-FRET eIF4E-eIF4GI(517-606) binding, 2 h;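 active means inhibition above about 30%, limit read from the data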;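 further: 0% = full FRET control wells and 100% = background wells lacking eIF4GI fragment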
Target sequence (P63073 whole entry, looked up, the tested form may be a part): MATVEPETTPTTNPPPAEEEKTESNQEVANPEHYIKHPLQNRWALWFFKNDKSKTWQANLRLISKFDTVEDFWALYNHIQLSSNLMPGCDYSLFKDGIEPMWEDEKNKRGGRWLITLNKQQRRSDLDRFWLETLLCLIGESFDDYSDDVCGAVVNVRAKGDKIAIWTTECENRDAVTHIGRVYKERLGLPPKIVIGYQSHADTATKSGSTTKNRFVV
Target sequence (Q04637 whole entry, looked up, the tested form may be a part): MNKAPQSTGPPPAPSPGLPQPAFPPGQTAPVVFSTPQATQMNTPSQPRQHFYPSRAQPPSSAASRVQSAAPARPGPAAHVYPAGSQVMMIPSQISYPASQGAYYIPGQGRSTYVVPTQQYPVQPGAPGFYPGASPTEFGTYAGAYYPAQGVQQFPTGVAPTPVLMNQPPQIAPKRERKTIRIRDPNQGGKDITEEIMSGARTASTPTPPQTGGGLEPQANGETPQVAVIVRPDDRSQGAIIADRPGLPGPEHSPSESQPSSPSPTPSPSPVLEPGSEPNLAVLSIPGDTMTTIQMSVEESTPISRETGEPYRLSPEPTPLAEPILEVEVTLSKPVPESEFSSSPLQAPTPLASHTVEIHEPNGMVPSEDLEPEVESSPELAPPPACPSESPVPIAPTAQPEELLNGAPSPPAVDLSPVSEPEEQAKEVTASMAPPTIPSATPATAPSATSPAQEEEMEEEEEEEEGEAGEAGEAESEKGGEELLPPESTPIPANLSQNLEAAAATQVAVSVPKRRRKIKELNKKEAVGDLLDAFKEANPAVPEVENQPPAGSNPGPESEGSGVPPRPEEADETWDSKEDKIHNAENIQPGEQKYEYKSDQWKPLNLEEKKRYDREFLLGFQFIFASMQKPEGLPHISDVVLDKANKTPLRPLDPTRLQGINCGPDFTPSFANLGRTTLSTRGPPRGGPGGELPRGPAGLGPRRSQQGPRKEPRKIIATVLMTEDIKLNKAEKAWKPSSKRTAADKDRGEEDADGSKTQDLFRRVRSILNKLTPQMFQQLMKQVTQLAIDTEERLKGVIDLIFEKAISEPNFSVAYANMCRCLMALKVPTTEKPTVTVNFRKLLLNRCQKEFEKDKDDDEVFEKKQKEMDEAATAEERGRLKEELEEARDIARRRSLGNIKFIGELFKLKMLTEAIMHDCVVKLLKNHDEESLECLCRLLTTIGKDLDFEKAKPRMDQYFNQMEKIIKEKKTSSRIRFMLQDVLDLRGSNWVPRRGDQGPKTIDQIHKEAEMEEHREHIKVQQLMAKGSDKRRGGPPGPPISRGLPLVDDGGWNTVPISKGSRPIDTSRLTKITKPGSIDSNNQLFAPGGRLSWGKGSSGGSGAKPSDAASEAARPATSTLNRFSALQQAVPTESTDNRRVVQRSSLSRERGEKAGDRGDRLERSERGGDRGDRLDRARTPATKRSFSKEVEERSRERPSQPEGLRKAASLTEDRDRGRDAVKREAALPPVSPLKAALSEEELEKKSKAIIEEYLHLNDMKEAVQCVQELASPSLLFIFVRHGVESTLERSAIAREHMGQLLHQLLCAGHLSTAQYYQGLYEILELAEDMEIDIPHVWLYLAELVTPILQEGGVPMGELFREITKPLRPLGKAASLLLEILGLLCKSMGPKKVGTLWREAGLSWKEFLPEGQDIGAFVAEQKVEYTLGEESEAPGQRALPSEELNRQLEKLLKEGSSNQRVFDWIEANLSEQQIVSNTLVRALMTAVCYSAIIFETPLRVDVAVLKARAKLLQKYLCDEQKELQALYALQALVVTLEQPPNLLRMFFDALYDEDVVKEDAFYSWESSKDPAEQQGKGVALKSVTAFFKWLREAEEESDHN
PABP polyA inh: PABP poly(A) RNA binding inhibitors, primary screen, biochemical, fluorescence polarization, uHTS; Polyadenylate-binding protein 1 (Homo sapiens), P11940; inhibition, % at 35 µM; 290,000 tested, 1% active; AID 2014, 2009;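 further: calls also rest on retests at 20 µM and on dose response follow-up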
PERK inh: block of dimerizer-induced PERK translation repression, primary screen, PERK inhibitor project, CHO PERK-DD cells, SEAP luminescence, HTS. CHO PERK-DD fusion, SEAP luminescence translation reporter. 220,000 tested, 0.17% active. AID 1416, 2008. inhibition, % at 5.6 µM. Eukaryotic translation initiation factor 2-alpha kinase 3 (Homo sapiens), Q9NZJ5;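 active means inhibition above the mean inhibition of all tested compounds plus 3 SD, set separately per screening campaign, cut at about 2.9% in these data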;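 further: PERK kinase domain activated by AP20187 dimerizer at 100 nM; 0% = DMSO with dimerizer and 100% = rapamycin at 8.4 µM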
MLLE-PAM2 inh: inhibitors of PABP1 MLLE–PAM2 peptide binding, primary screen, biochemical, fluorescence polarization, FITC-PAM2, GST-MLLE; inhibition, % at 20 µM; Polyadenylate-binding protein 1 (Homo sapiens), P11940; 360,000 tested, 0.36% active; in the data active means inhibition above about 35%, passing the limit was not always enough;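 further: plate controls were DMSO wells with GST-MLLE for no effect and wells lacking GST-MLLE protein for full effect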
Starred values were filed as active, the others as inactive; ? = inconclusive; · = no result given; + = active, no number; ! = not active in a repeat; [ ] = remark or other dose. Hits are enriched below; roughly 2.4% of the tested compounds scored in any of these assays. Unless noted, how the calls were made is not given here.

SMILES | eIF4H inh | PfM18AAP inh | eIF4E-4G inh | PABP polyA inh | PERK inh | MLLE-PAM2 inh
Cc1ccc(C)c(/C(O)=C2/C(=O)C(=O)N(CCN3CCOCC3)C2c2ccco2)c1 (stereo unspecified) | 55* | 26 | 3 | 25 | 0 | 12
Cc1ccc(-n2ccnc(SCC(=O)NC3CCCCC3)c2=O)cc1F | · | · | · | · | · | 41*
O=C(COc1ccc(Nc2ccccc2)cc1)OCC(=O)N1CCCCC1 | -5 | 29* | 8 | 5 | 2 | -5
CCOC(=O)c1cnc(Nc2nc3ccccc3o2)nc1CN1CCN(C)CC1 | 2 | 61* | 2 | -1 | 0 | 10
O=S(=O)(Nc1nc2ccccc2nc1NCCO)c1cccc(Cl)c1 | 3 | -6 | 6 | 19 | 0 | -3
CC(=O)Nc1ccc2ccc3cccc4ccc1c2c34 | 60* | 3 | 4 | -1 | 0 | 2
Cc1nc(NC(=O)c2ccccc2)sc1-c1csc(Nc2ccc(Cl)cc2)n1 | -1 | 2 | -3 | 8 | 0 | ·
N#C/C=C1/NC(=O)c2ccccc2S1 | ? | 29* | 0 | ? | 0 | 5
CCC(=O)Nc1ccc(-c2nnc(SCC(=O)Nc3nccs3)n2C)cc1 | 12 | -9 | -3 | 53* | 0 | -118
COc1ccc(/C=C(\NC(=O)c2ccccc2)C(=O)N/N=C/c2ccncc2)cc1 | -1 | 2 | 7 | 0 | 0 | 10
CCOC(=O)c1c(NC(=O)CSc2nc3ccccc3s2)sc(C)c1C | -5 | 30* | -3 | -15 | 0 | 26
COc1ccc(-c2nn(-c3ccccc3)cc2C(=O)N(C)C)cc1 | 5 | 0 | · | 6 | · | 1
Oc1ccccc1-c1csc(-c2ccccc2)n1 | 1 | -8 | -6 | 2 | 1 | -4
COc1ccccc1CNC(=O)C(=O)NCC1CCCO1 (stereo unspecified) | + | -1 | 6 | 109* | 0 | -9
CCn1c(SCC(=O)Nc2nccs2)nnc1-c1ccc(C)cc1 | -6 | -7 | 2 | -13 | -1 | -19
O=C(c1ccc([N+](=O)[O-])cc1)N1CCc2ccccc2C1 | 4.6* | -2 | 2 | 65* | 0 | 4
O=[N+]([O-])c1ccccc1CNc1ccc(F)c(Cl)c1 | 74 | 20 | -2 | + | 1 | -3
CC(C)SCC(=O)Nc1ncc2c(n1)-c1ccccc1CC2 | 76* | 6 | 12 | 24 | 1 | -33
O=C(NNS(=O)(=O)c1ccc([N+](=O)[O-])cc1)C(=O)Nc1cccc(C(=O)O)c1 | 60* | 31* | · | 9 | · | 33
CCCSC1=N/C(=C\C=C\c2ccco2)C(=O)S1 | 94* | 5 | 3 | 101* | 0 | -13
O=C(NNc1ccc([N+](=O)[O-])cc1[N+](=O)[O-])c1ccco1 | -8 | 15 | · | 2 | · | -105
O=C1CC(c2ccc(O)c(O)c2)Oc2c1ccc(O)c2O (stereo unspecified) | 94* | · | 6 | 53* | · | -10
Nc1n[nH]c2cc(=O)n(-c3ccc(Cl)cc3)nc12 | 99* | 1 | -5 | 83* | 0 | 13
Nc1nc(=S)c2ncn(C3OC(CO)C(O)C3O)c2[nH]1 (stereo unspecified) | 89* | 26 | 17 | 53* | 0 | 29
O=c1cc(CSc2nnnn2-c2ccccc2)[nH]c2[nH]n(-c3ccccc3)c(=O)c12 | 79* | 5 | 2 | 62* | 0 | -96
SMILES | eIF4H inh | PfM18AAP inh | eIF4E-4G inh | PABP polyA inh | PERK inh | MLLE-PAM2 inh
O=C(NCCCO)/C(=C/c1ccco1)NC(=O)c1ccc(Br)o1 | 58* | -11 | 11 | -6 | 0 | 8
CC(/C=C\c1cccnc1)=C/C(=O)O | 73*! | 0 | 3 | 8 | 0 | 5
CCOC(=O)N1CCC(=NNc2nc3ccccc3s2)CC1 | -4 | 29* | 5 | -2 | 0 | 9
COc1cc(CNC(=O)C2CC(O)CN2C(=O)Nc2ccccc2)cc(OC)c1OC (stereo unspecified) | · | · | · | · | · | 2
CC(C)(O)C1Cc2cc(/C=C/C(=O)O)c(O)cc2O1 (stereo unspecified) | 14 | -3 | 62* | 33 | 1 | 16
Cc1ccc(C2/C(=C(/O)c3ccccc3)C(=O)C(=O)N2CCN2CCOCC2)o1 (stereo unspecified) | 11 | -11 | 0 | 15 | 0 | 4
N#C/C(=C\c1cccnc1)C(=O)Nc1ccccc1[N+](=O)[O-] | 66* | -1 | · | 55* | · | -22
CC(C)Cn1c(=O)c2ccccc2n2c(CCC(=O)O)nnc12 | 0 | 1 | · | -2 | · | -9
Cc1ccc2c(c1)c(=O)c1c3n2CCN(C(=O)CCl)C3CC1 (stereo unspecified) | ? | -11 | 1 | 35* | 0 | 8
Cc1ccc(S(=O)(=O)NC2=C(N3CCN(Cc4ccccc4)CC3)C(=O)c3ccccc3C2=O)cc1 | -5 | 4 | 2 | 18 | -3 | 1
Cc1csc(SCC(=O)N(C)C2CCS(=O)(=O)C2)n1 (stereo unspecified) | · | · | · | · | · | 8
Nc1ccccc1N=c1ssnc1Cl | 4 | 21 | 12 | 8 | 2 | 14
Cc1cccc(N2CCN(C(=O)c3ccccn3)CC2C)c1 (stereo unspecified) | ? | -13 | 1 | 2.3* | 0 | -6
O=NN(Cc1cccnc1)C(=O)NC1CCCCC1 | · | · | · | · | · | 8
O=C(OC1CCCCC1)c1ccc2c(c1)C1C=CCC1C(C(=O)O)N2 (stereo unspecified) | 93* | 11 | 62*[fluorescence artefact?] | + | 0 | ·
CCOc1ccccc1N(CC(=O)NCCSc1ccccn1)S(=O)(=O)c1ccc(C)cc1 | 86* | 6 | · | 86* | · | 6
CC(=O)Oc1ccc(C(=O)Nc2ccc(S(=O)(=O)NCC3CCCO3)cc2)cc1 (stereo unspecified) | 0 | -3 | · | -2 | · | -8
O=C(NNC(=O)C1[C@H]2CCCC[C@@H]12)c1ccc(=O)oc1 (stereo partly specified) | ? | 8 | 1 | 39* | 0 | -21
O=C(NCC1CCCO1)c1ccc(Cl)c(S(=O)(=O)Nc2ccccc2)c1 (stereo unspecified) | 10 | -11 | · | 3 | · | 2
Cc1ccc(C(=O)Nc2cccc(NC(=O)c3cccs3)c2)c(C)c1 | 5 | -5 | · | -2 | · | -4
COc1ccccc1/C=N/NC(=O)c1c(-c2ccccc2)noc1C | -4 | 10 | · | -2 | · | 2
O=C(COC(=O)c1ccccc1)NCc1ccco1 | 76* | 6 | 4 | 20* | -2 | -6
Cc1occc1C(=O)NNS(=O)(=O)c1ccc(Cl)cc1 | -4 | 8 | 19 | 6 | 1 | -2

Screens as filed in PubChem.
